Our source for the Potency and outcome values is PubChem BioAssay (NCATS).

Where “and” joins values, the source holds several entries; their conditions need not be identical. Equal entries are not always repeated. Inconclusive results are not listed. Where a structure was tested more than once in an assay, its records may differ in their call. Calls of active or inactive are those of the source. Unless noted, calls come from the whole dose curve; as a rule, active = well fitted curve in the direction sought with a large enough effect; inconclusive = small, poorly fitted or top-dose-only effect, or another doubt; inactive = no such curve, though single readings can be large; an effect the other way counts as inactive or inconclusive.

Experiment [1] is described as follows: Primary qHTS for small molecule stabilizers of the endoplasmic reticulum resident proteome: Secreted ER Calcium Modulated Protein (SERCaMP) assay (AID 1508630). In short, it runs like this: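 GLuc-SERCaMP-expressing SH-SY5Y cells, pretreated 16 h with compound, are challenged with thapsigargin to empty ER calcium stores; after 4 h, coelenterazine is added directly to the medium and luminescence is imaged.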

Experiment [2] concerns the target Cytochrome P450 2C9 (Homo sapiens) (UniProt P11712). Nature of the experiment: Cytochrome P450 family 2 subfamily C member 9 (CYP2C9) small molecule antagonists: luciferase biochemical (cell-free) qHTS assay (AID 1645842; active = well fitted curve in the direction sought with a large enough effect in the repeat runs; an effect the other way counts as inactive or inconclusive; note: nearly all actives have a fitted effect of over 55% in size; note: potency is the fitted concentration of half-maximal effect). In short, it runs like this:
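Luminescence, after 20 min with luciferin detection reagent, reflected CYP2C9 turnover during a 1 h NADPH-driven reaction at 37C. Enzyme-substrate mix contained 0.4% bovine serum albumin and was preincubated with compound 10 min at room temperature.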
On the technique in general: qHTS replaces the single test concentration by a dilution series.

For experiment [3], the target named is Cytochrome P450 2D6 (Homo sapiens) (UniProt P10635). Kind of experiment: Cytochrome P450 family 2 subfamily D member 6 (CYP2D6) small molecule antagonists: luciferase biochemical (cell-free) qHTS assay (AID 1645840; active = well fitted curve in the direction sought with a large enough effect in the repeat runs; an effect the other way counts as inactive or inconclusive; note: nearly all actives have a fitted effect of over 55% in size; note: potency is the fitted concentration of half-maximal effect). In short, it runs like this: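 P450-Glo luminescent screen: recombinant CYP2D6 enzyme–proluciferin substrate mix preincubated with compound 10 min at room temperature, then NADPH regeneration added for 1 h at room temperature. Detection reagent added for 20 min; luciferin light read as relative luminescence units.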

The target of a further experiment is Papain (Carica papaya) (UniProt P00784). Kind of experiment: Primary qHTS assay for inhibitors of the protease papain (AID 1645873).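 Note: papain turnover of Z-FR-AMC read as the AMC fluorescence gain over 10 min.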 Note: potency is the fitted concentration of half-maximal effect.
Experiment [4] in a line: Primary qHTS for inhibitors of nuclear receptor binding SET domain protein 2 (NSD2) in an isogenic RCH-ACV NSD2 p.E1099K mutant (9B) (AID 1645876). Note: nearly all actives have a fitted effect of over 70% in size. Note: potency is the fitted concentration of half-maximal effect.
Experiment [5] in a line: Primary qHTS for inhibitors of nuclear receptor binding SET domain protein 2 (NSD2) in an RCH-ACV wild type WT cells (2C) (AID 1645877). Note: nearly all actives have a fitted effect of over 70% in size. Note: potency is the fitted concentration of half-maximal effect.
Experiment [6] is described as follows: A High-Content qHTS Against Drug Library for the Identification of Small Molecules that Inhibit DYT1 Early Onset Primary Dystonia-Associated Cell Pathology (AID 1645839; calls by dose curve; note: potency is the fitted concentration of half-maximal effect). In short, it runs like this:
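Flp-In T-REx 293 cells with tetracycline-inducible EGFP-delE hTOR1A (WT EGFP-hTOR1A as reference), 800 cells/well; compound added with tetracycline, 48 h at 37 C. Fixed, permeabilized cells imaged; %pathology (punctate TorsinA) primary, cell count counterscreen.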

Experiment [7] has as its target N-terminal Xaa-Pro-Lys N-methyltransferase 1 (Homo sapiens) (UniProt Q9BV86). Nature of the experiment: Confirmatory qHTS for Inhibitors of N-terminal methyltransferase 1 (NTMT1): MTaseGlo Assay (AID 1645874).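 Note: luminescence from SAH made as NTMT1 methylates SPKRIA peptide using SAM; series mostly up to about 100 µM; nearly all actives have a fitted effect of over 65% in size.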 In short, it runs like this: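 qHTS format: NTMT1 125 nM, SAM 100 uM, peptide SPKRIA 1 uM final; 15 min compound preincubation, 30 min reaction at room temperature. MTase-Glo luminescence.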

Sequence of Cytochrome P450 2C9 (Homo sapiens) (P11712 whole entry, looked up): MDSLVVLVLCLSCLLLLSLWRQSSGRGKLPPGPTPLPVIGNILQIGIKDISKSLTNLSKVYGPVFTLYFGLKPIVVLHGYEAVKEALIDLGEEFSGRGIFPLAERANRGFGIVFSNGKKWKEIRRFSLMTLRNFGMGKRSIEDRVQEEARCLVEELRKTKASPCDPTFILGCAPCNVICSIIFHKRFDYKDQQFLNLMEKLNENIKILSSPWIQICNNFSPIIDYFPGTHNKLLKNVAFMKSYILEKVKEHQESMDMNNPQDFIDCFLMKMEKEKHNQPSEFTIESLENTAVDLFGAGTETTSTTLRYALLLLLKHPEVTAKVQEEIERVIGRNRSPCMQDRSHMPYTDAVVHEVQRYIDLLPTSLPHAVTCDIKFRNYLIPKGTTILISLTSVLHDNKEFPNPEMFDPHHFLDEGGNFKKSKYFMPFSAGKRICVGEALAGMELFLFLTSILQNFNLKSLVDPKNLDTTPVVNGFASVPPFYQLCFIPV
Sequence of Cytochrome P450 2D6 (Homo sapiens) (P10635 whole entry, looked up): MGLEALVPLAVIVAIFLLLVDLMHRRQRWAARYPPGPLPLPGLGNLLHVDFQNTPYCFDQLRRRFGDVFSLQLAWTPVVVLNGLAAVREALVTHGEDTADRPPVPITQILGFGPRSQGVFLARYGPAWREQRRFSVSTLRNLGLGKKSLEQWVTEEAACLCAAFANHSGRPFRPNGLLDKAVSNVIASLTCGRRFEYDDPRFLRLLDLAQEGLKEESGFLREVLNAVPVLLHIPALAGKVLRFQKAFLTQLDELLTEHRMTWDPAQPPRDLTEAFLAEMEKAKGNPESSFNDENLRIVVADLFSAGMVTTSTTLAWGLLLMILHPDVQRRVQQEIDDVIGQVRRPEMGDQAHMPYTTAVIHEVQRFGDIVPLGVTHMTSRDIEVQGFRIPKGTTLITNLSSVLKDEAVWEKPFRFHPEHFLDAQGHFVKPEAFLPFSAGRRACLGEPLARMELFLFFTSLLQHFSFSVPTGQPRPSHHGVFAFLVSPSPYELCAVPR
Sequence of Papain (Carica papaya) (P00784 whole entry, looked up, the tested form may be a part): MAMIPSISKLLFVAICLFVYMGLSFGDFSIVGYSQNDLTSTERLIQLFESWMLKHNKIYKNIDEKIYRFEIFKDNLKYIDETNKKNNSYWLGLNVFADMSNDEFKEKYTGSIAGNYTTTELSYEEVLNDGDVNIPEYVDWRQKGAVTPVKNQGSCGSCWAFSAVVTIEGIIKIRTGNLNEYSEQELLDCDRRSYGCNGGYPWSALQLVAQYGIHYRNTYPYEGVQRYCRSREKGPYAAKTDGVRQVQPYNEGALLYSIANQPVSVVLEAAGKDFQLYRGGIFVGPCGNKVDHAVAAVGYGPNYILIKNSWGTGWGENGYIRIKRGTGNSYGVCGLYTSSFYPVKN
Sequence of N-terminal Xaa-Pro-Lys N-methyltransferase 1 (Homo sapiens) (Q9BV86 whole entry, looked up): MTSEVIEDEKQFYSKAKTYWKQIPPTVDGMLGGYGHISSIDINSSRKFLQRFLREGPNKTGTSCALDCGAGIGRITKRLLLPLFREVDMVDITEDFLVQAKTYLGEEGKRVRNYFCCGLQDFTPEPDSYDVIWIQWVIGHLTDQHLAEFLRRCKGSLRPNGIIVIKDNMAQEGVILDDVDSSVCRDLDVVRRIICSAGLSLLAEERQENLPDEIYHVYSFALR

As for `CC1(CN2CCC(n3c(=O)[nH]c4ccccc43)CC2)OCc2ccccc2-n2cccc21` (stereo unspecified), the Potency result in experiment [1] was “inactive”. In addition, in experiment [2], the Potency was 9.77 µM (active).
Take `O=C1Cc2cc(CCN3CCN(c4nsc5ccccc45)CC3)c(Cl)cc2N1`: the Potency result in experiment [1] was “inactive”. The Potency in experiment [3] was 9.77 µM (active); in the experiment with Papain (Carica papaya), 3.55 µM (active); in experiment [4] it was 15 µM (active); in experiment [5], 20.5 µM (active).
With `COc1cc2nc(N3CCN(C(=O)c4ccco4)CC3)nc(N)c2cc1OC`, the Potency result in experiment [1] and in experiment [2] was “inactive” throughout. Also, the Potency in experiment [4] and in experiment [5] was 13 µM (active) each time.
As for `O=C(c1ccc(OCCN2CCCCC2)cc1)c1c(-c2ccc(O)cc2)sc2cc(O)ccc12`, the Potency entry with Papain (Carica papaya) was “inactive”. Also, the Potency in experiment [4] is 21.1 µM (active) and 23.5 µM (active) and 20.6 µM (active); in experiment [5], 13.3 µM (active) and 18.6 µM (active) and 18.4 µM (active).
Regarding `COc1cc2nc(N3CCN(C(=O)C4COc5ccccc5O4)CC3)nc(N)c2cc1OC` (stereo unspecified), the Potency entry in experiment [1] and in experiment [2] was “inactive” throughout. The Potency with Papain (Carica papaya) is 25.1 µM (active).
In the case of `Cn1ccc2cc3c(cc21)CCN3C(=O)Nc1cccnc1`, the Potency entry (in experiment [1]; in experiment [2]; with Papain (Carica papaya); in experiment [4]; in experiment [5]) was “inactive” each time.
Regarding `COc1ccccc1N1CCN(CC(O)COc2cccc3ccccc23)CC1` (stereo unspecified), the Potency entry (in experiment [1]; with Papain (Carica papaya)) was “inactive” throughout.
In the case of `NCCS(=O)(=O)O`, the Potency result (in experiment [1]; in experiment [6]; in the experiment with Papain (Carica papaya); in experiment [4]; in experiment [5]) was “inactive” in each case.
As to `OCCN(CCO)c1nc(N2CCCCC2)c2nc(N(CCO)CCO)nc(N3CCCCC3)c2n1`, the Potency result (in experiment [1]; in the experiment with Papain (Carica papaya)) was “inactive” each time. Also, the Potency was 6.68 µM (active) and inactive in experiment [4]; 6.68 µM (active) and inactive in experiment [5].
For `CN1CCC(=C2c3ccccc3C=Cc3ccccc32)CC1`, the Potency result (in experiment [2]; in the experiment with Papain (Carica papaya)) was “inactive” in each case. The Potency is 23.5 µM (active) in experiment [4] and 18.6 µM (active) in experiment [5].
Turning to `COc1cc2nc(N(C)CCCNC(=O)C3CCCO3)nc(N)c2cc1OC` (stereo unspecified), the Potency entry in experiment [1], in experiment [2], in experiment [4] and in experiment [5] was “inactive” each time. Moreover, the Potency with Papain (Carica papaya) was 22.4 µM (active).
As to `CCCNCC(O)COc1ccccc1C(=O)CCc1ccccc1` (stereo unspecified), the Potency result (in experiment [1]; with Papain (Carica papaya)) was “inactive” each time. In addition, the Potency is 18.6 µM (active) in experiment [4]; 15 µM (active) and 16.6 µM (active) in experiment [5].
Regarding `OCCN1CCN(CCCN2c3ccccc3Sc3ccc(C(F)(F)F)cc32)CC1`, the Potency entry (in experiment [1]; in the experiment with Papain (Carica papaya)) was “inactive” each time. Moreover, the Potency in experiment [4] and in experiment [5] was 18.8 µM (active) throughout.
On to `CCOC(=O)Nc1ccc(NCc2ccc(F)cc2)nc1N`, for which the Potency entry in experiment [1], in experiment [6], in experiment [4] and in experiment [5] was “inactive” in each case.
On to `CN(C)C(=N)N=C(N)N`, for which, in experiment [6], the Potency entry is “inactive”.
`CN(C)CCC=C1c2ccccc2C=Cc2ccccc21`: the Potency result (in experiment [2]; with Papain (Carica papaya)) was “inactive” in each case. For the same compound, the outcome in experiment [7] was inactive. For the same compound, the Potency in experiment [4] was 20.9 µM (active); in experiment [5] it was 23.5 µM (active).
In the case of `CS(=O)(=O)CCNCc1ccc(-c2ccc3ncnc(Nc4ccc(OCc5cccc(F)c5)c(Cl)c4)c3c2)o1`, in experiment [1], the Potency result is “inactive”. In addition, the Potency in experiment [4] is 18.8 µM (active) and 9.16 µM (active) and 16.6 µM (active); in experiment [5] it was 11.9 µM (active) and 7.28 µM (active) and 16.6 µM (active).
With `CN1CCN(CCCN2c3ccccc3Sc3ccc(Cl)cc32)CC1`, the Potency result (in experiment [1]; in experiment [2]; in the experiment with Papain (Carica papaya)) was “inactive” each time. For the same compound, in experiment [3], the Potency was 0.155 µM (active).
For the compound `Nc1nc2c(ncn2COC(CO)CO)c(=O)[nH]1`, the Potency result (in experiment [6]; in experiment [2]; with Papain (Carica papaya); in experiment [4]; in experiment [5]) was “inactive” in each case.
Turning to `CN1CCN(C2=Nc3cc(Cl)ccc3Nc3ccccc32)CC1`, in the experiment with Papain (Carica papaya), the Potency entry is “inactive”.
For `CC(C(=O)O)c1cccc(C(=O)c2ccccc2)c1` (stereo unspecified), the Potency result (in experiment [6]; with Papain (Carica papaya)) was “inactive” each time. Also, the Potency in experiment [2] was 19.5 µM (active).
In the case of `Clc1ccccc1C(c1ccccc1)(c1ccccc1)n1ccnc1`, the values for the Potency in experiment [2], in experiment [4] and in experiment [5] were 0.977 µM (active), 10.5 µM (active) and 9.34 µM (active), respectively. Further, in the experiment with Papain (Carica papaya), the Potency result is “inactive”.
In the case of `Cc1ccc(-c2cc(C(F)(F)F)nn2-c2ccc(S(N)(=O)=O)cc2)cc1`, the Potency result (in experiment [1]; with Papain (Carica papaya)) was “inactive” each time. The Potency in experiment [2] was 12.3 µM (active).
In the case of `O=C(CCCN1CCC(O)(c2ccc(Cl)cc2)CC1)c1ccc(F)cc1`, the Potency entry (in experiment [2]; with Papain (Carica papaya)) was “inactive” each time.
For `Cn1cnc2c1c(=O)[nH]c(=O)n2C`, the Potency entry (in experiment [1]; in experiment [6]; with Papain (Carica papaya); in experiment [4]; in experiment [5]) was “inactive” each time.
Take `COc1nc(C)nc(Cl)c1NC1=NCCN1`: the Potency entry (in experiment [6]; in experiment [3]; in experiment [2]; in the experiment with Papain (Carica papaya); in experiment [4]; in experiment [5]) was “inactive” each time.
Turning to `CC#C[C@]1(O)CC[C@H]2[C@@H]3CCC4=CC(=O)CCC4=C3[C@@H](c3ccc(N(C)C)cc3)C[C@@]21C`, the Potency entry (in experiment [1]; with Papain (Carica papaya)) was “inactive” throughout. Also, the Potency in experiment [2] was 1.74 µM (active); in experiment [4] it was 23.5 µM (active).
`NC(=O)NO`: the Potency result (in experiment [1]; in experiment [6]; in the experiment with Papain (Carica papaya); in experiment [4]; in experiment [5]) was “inactive” each time.
Take `CN(C)CCOC(c1ccccc1)c1ccccc1`: the Potency entry (in experiment [1]; in experiment [6]; with Papain (Carica papaya); in experiment [4]; in experiment [5]) was “inactive” in each case.
For `CN(C)c1nc(N(C)C)nc(N(C)C)n1`, the Potency entry (in experiment [1]; in experiment [6]; with Papain (Carica papaya); in experiment [4]; in experiment [5]) was “inactive” in each case.
In the case of `CNCCCC12CCC(c3ccccc31)c1ccccc12`, the Potency result (in experiment [1]; with Papain (Carica papaya)) was “inactive” in each case. The Potency in experiment [6] was 12.6 µM (active); in experiment [4] it was 21.1 µM (active) and 20.9 µM (active); in experiment [5] it was 18.8 µM (active) and 20.9 µM (active).
On to `CC(C)NCC(O)c1ccc(O)c(O)c1` (stereo unspecified), for which the Potency entry (in experiment [1]; in experiment [2]; with Papain (Carica papaya); in experiment [4]) was “inactive” in each case.
In the case of `Cc1cnc(C(=O)NCCc2ccc(S(=O)(=O)NC(=O)NC3CCCCC3)cc2)cn1`, the Potency result (in experiment [6]; with Papain (Carica papaya)) was “inactive” each time.
